Where “and” joins values, the source holds several entries; their conditions need not be identical. Identical values can stand only once. In all, about 5,500 compounds went through this assay and about 2,000 (36%) were called active. Roughly 18% stayed inconclusive and do not appear here. No stated cut-off is given here; in the data, active means normalized growth mostly below about 0.91 (no sharp cut-off); inconclusive means no clear call, values can overlap the other calls; inactive means mostly above about 0.92. Some of the results follow.
Experiment: chemical genetic growth profiling, strain panel (AID 1159580);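 further: tested at 20 µM; growth read once vehicle control cultures reached saturation at 30 °C; 1 = growth at the plate median or of vehicle wells; lower values mean less growth of the strain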
Details: S. cerevisiae deletion strains, growth OD

Measured: normalized growth

N=c1ccn2c(n1)O[C@@H]1C2O[C@H](CO)[C@H]1O (stereo not given in full)
inactive: locus YAL021C, strain ccr4, hits give low values 1.02 | locus YAL026C, strain drs2, hits give low values 0.981 | locus YAL030W, strain snc1, hits give low values 0.987 | locus YBL061C, strain skt5, hits give low values 0.985 | locus YBR009C, strain hhf1, hits give low values 0.965 | locus YBR021W, strain FUR4, hits give low values 1.01 | locus YBR023C, strain chs3, hits give low values 0.99 | locus YBR171W, strain sec66, hits give low values 0.988 | locus YBR229C, strain ROT2, hits give low values 1 | locus YBR231C, strain swc5, hits give low values 0.98 | locus YBR279W, strain paf1, hits give low values 0.992 | locus YCL011C, strain gbp2, hits give low values 0.984 | locus YCL016C, strain dcc1, hits give low values 0.983 | locus YCL029C, strain bik1, hits give low values 1.01 | locus YCL061C, strain MRC1, hits give low values 0.988 | locus YCL069W, strain vba3, hits give low values 0.991 | locus YCR088W, strain abp1, hits give low values 0.993 | locus YDL005C, strain med2, hits give low values 0.992 | locus YDL035C, strain GPR1, hits give low values 1.01 | locus YDL040C, strain nat1, hits give low values 0.979 | locus YDL074C, strain BRE1, hits give low values 1.02 | locus YDL101C, strain DUN1, hits give low values 1.01 | locus YDL185W, strain tfp1, hits give low values 1.01 | locus YDL192W, strain arf1, hits give low values 1.01 | locus YDR001C, strain nth1, hits give low values 0.982 | locus YDR069C, strain doa4, hits give low values 0.962 | locus YDR101C, strain arx1, hits give low values 0.987 | locus YDR137W, strain rgp1, hits give low values 0.982 | locus YDR159W, strain sac3, hits give low values 0.939 | locus YDR162C, strain NBP2, hits give low values 1.01 | locus YDR195W, strain ref2 0.91 | locus YDR297W, strain sur2, hits give low values 0.996 | locus YDR318W, strain mcm21, hits give low values 1 | locus YDR334W, strain swr1, hits give low values 0.985 | locus YDR335W, strain msn5, hits give low values 0.979 | locus YDR388W, hits give low values 1.01 | locus YDR392W, strain spt3, hits give low values 0.83 | locus YDR502C, strain sam2, hits give low values 1.03 | locus YEL003W, strain gim4, hits give low values 0.984 | locus YEL037C, strain rad23, hits give low values 0.991 | locus YEL061C, strain CIN8 (second series), hits give low values 0.984 | locus YEL061C, strain CIN8, hits give low values 1.01 | locus YER015W, strain faa2, hits give low values 0.985 | locus YER016W, strain bim1, hits give low values 0.982 | locus YER110C, hits give low values 1.01 | locus YER111C, strain swi4, hits give low values 0.974 | locus YER155C, strain BEM2 (second series), hits give low values 0.949 | locus YER155C, strain BEM2, hits give low values 1 | locus YER167W, strain BCK2, hits give low values 1.01 | locus YFR010W, strain ubp6, hits give low values 0.975 | locus YGL078C, strain dbp3, hits give low values 1.01 | locus YGL086W, strain mad1, hits give low values 1.01 | locus YGL167C, strain pmr1, hits give low values 0.984 | locus YGL173C, strain kem1, hits give low values 0.981 | locus YGL227W, strain vid30, hits give low values 0.984 | locus YGL240W, strain doc1, hits give low values 0.959 | locus YGL248W, strain PDE1, hits give low values 1.01 | locus YGL253W, strain hxk2, hits give low values 0.981 | locus YGR078C, strain PAC10, hits give low values 1.01 | locus YGR135W, strain pre9, hits give low values 1.03 | locus YGR252W, strain gcn5, hits give low values 0.988 | locus YHR013C, strain ard1, hits give low values 0.939 | locus YHR027C, strain rpn1, hits give low values 0.989 | locus YHR030C, strain SLT2, hits give low values 1.01 and 0.988 | locus YHR079C, strain IRE1 (second series), hits give low values 1 | locus YHR079C, strain IRE1, hits give low values 0.985 | locus YHR094C, strain hxt1, hits give low values 1.01 | locus YHR129C, strain ARP1, hits give low values 0.997 | locus YHR142W, strain chs7, hits give low values 1.04 | locus YHR200W, strain rpn10, hits give low values 1.01 | locus YIL066C, strain RNR3, hits give low values 1.01 | locus YIL073C, strain SPO22, hits give low values 1.04 | locus YIL125W, strain kgd1, hits give low values 1 | locus YIR030C, strain dcg1, hits give low values 1.02 | locus YJL092W, strain hpr5, hits give low values 0.982 | locus YJL095W, strain BCK1 (second series), hits give low values 0.99 | locus YJL095W, strain BCK1, hits give low values 1.04 and 0.994 | locus YJL115W, strain asf1, hits give low values 1 | locus YJL129C, strain trk1, hits give low values 0.999 | locus YJL134W, strain LCB3, hits give low values 1.01 | locus YJL154C, strain vps35, hits give low values 0.988 | locus YJL164C, strain tpk1, hits give low values 1.01 | locus YJL166W, strain qcr8, hits give low values 0.99 | locus YJL168C, strain set2, hits give low values 1.01 | locus YJL187C, strain SWE1 (second series), hits give low values 1.02 | locus YJL187C, strain SWE1, hits give low values 0.984 | locus YJR043C, strain POL32, hits give low values 1.01 | locus YJR066W, strain TOR1, hits give low values 0.908 | locus YKL009W, strain mrt4, hits give low values 1.02 | locus YKL068W, hits give low values 1.01 | locus YKL085W, strain MDH1 (second series), hits give low values 1.02 | locus YKL085W, strain MDH1, hits give low values 1.02 | locus YKL160W, strain elf1, hits give low values 1.02 | locus YKL190W, strain CNB1, hits give low values 1.01 | locus YKR001C, strain vps1, hits give low values 1 | locus YKR026C, strain gcn3, hits give low values 0.989 | locus YKR091W, strain srl3, hits give low values 0.99 | locus YLL001W, strain dnm1, hits give low values 0.982 | locus YLL026W, hits give low values 0.987 | locus YLL041C, strain sdh2, hits give low values 0.992 | locus YLR027C, strain aat2, hits give low values 0.985 | locus YLR039C, strain RIC1, hits give low values 1 | locus YLR058C, strain SHM2, hits give low values 1.01 | locus YLR102C, strain apc9, hits give low values 1.01 | locus YLR113W, strain HOG1, hits give low values 0.989 | locus YLR221C, strain rsa3, hits give low values 1.01 | locus YLR258W, strain gsy2, hits give low values 0.984 | locus YLR262C, strain YPT6 (second series), hits give low values 1.01 | locus YLR262C, strain YPT6, hits give low values 1.02 | locus YLR268W, strain sec22, hits give low values 1 | locus YLR320W, strain mms22, hits give low values 0.971 | locus YLR330W, strain CHS5, hits give low values 1 | locus YLR342W, strain FKS1 (second series), hits give low values 1.01 | locus YLR342W, strain FKS1, hits give low values 0.985 | locus YLR357W, strain rsc2, hits give low values 0.95 | locus YLR370C, strain arc18, hits give low values 0.991 | locus YLR371W, strain rom2, hits give low values 1.01 | locus YLR384C, strain iki3, hits give low values 0.997 | locus YLR418C, strain cdc73, hits give low values 1.01 | locus YML016C, strain PPZ1, hits give low values 1.01 | locus YML032C, strain rad52, hits give low values 1 | locus YML120C, strain ndi1, hits give low values 1.01 | locus YML124C, strain tub3, hits give low values 1.01 | locus YMR058W, strain fet3, hits give low values 0.992 | locus YMR078C, strain ctf18, hits give low values 1.01 | locus YMR125W, strain sto1, hits give low values 0.951 | locus YMR129W, hits give low values 0.997 | locus YMR205C, strain PFK2, hits give low values 0.957 | locus YMR223W, strain ubp8, hits give low values 1.02 | locus YMR231W, strain pep5, hits give low values 0.991 | locus YMR307W, strain GAS1, hits give low values 1.02 | locus YNL067W, strain RPL9B, hits give low values 1.03 | locus YNL071W, strain lat1, hits give low values 0.994 | locus YNL153C, strain GIM3, hits give low values 1.02 | locus YNL183C, strain NPR1, hits give low values 0.941 | locus YNL209W, strain ssb2, hits give low values 1 | locus YNL233W, strain BNI4, hits give low values 1.01 | locus YNL248C, strain rpa49, hits give low values 1.01 | locus YNL250W, strain rad50, hits give low values 1 | locus YNL271C, strain bni1, hits give low values 1.02 | locus YNL298W, strain CLA4, hits give low values 1.01 | locus YNL307C, strain MCK1, hits give low values 1.01 | locus YNL322C, strain KRE1 (second series), hits give low values 1 | locus YNR049C, strain mso1, hits give low values 0.986 | locus YNR052C, strain pop2, hits give low values 1.02 | locus YOL006C, strain TOP1, hits give low values 1.09 | locus YOL012C, strain htz1 1.21 | locus YOL147C, strain pex11, hits give low values 1.01 | locus YOR001W, strain rrp6, hits give low values 1.01 | locus YOR061W, strain CKA2, hits give low values 1.01 | locus YOR069W, strain VPS5, hits give low values 1.01 | locus YOR070C, strain gyp1, hits give low values 0.995 | locus YOR080W, strain dia2, hits give low values 0.965 | locus YOR083W, strain WHI5, hits give low values 1.03 | locus YOR106W, strain vam3, hits give low values 1.02 | locus YOR136W, strain idh2, hits give low values 1.01 | locus YOR144C, strain elg1, hits give low values 1 | locus YOR184W, strain ser1, hits give low values 1.01 | locus YOR231W, strain MKK1, hits give low values 0.999 | locus YOR265W, strain rbl2, hits give low values 0.99 | locus YOR270C, strain vph1, hits give low values 0.983 | locus YOR290C, strain snf2, hits give low values 0.974 | locus YOR316C, strain cot1, hits give low values 1.02 | locus YPL051W, strain arl3, hits give low values 1 | locus YPL055C, strain LGE1, hits give low values 1.02 | locus YPL078C, strain atp4, hits give low values 1.01 | locus YPL106C, strain sse1, hits give low values 0.979 | locus YPL240C, strain hsp82, hits give low values 0.993 | locus YPL241C, strain CIN2, hits give low values 1.02 | locus YPL256C, strain CLN2, hits give low values 1.04 | locus YPR119W, strain clb2, hits give low values 1 | locus YPR141C, strain kar3, hits give low values 1.01 | locus YPR163C, strain tif3, hits give low values 1.01 | locus YPR167C, strain met16, hits give low values 1 | strain wtn01, hits give low values 1
